Rv3671c protease: Rv3671c (M. tuberculosis) protease inhibition; inhibition, % at 5.96 µM; 320,000 compounds, 0.048% hits; P9WHR9; in the data active = inhibition above about 38%;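 also: extracellular domain of Rv3671c used as enzyme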
FadD28 FP inh: M. tuberculosis FadD28 bisubstrate binding inhibition. FadD28 bisubstrate probe binding, fluorescence polarization. inhibition, % at 12.5 µM. 360,000 compounds, 0.22% hits. AID 588549; in the data active = inhibition above about 8.5%, passing the limit was not always enough
UGM FP inh: blocks M. tuberculosis UGM enzyme. 320,000 compounds, 0.06% hits. AID 504406. P9WIQ1. inhibition, % at 10 µM. purified UGM, fluorescence polarization probe displacement; in the data active = inhibition above about 10%, passing the limit was not always enough
GDH-TPI inh: counter-screen for M. tuberculosis FBA inhibitors: GDH-TPI coupled enzymes. inhibition, % at 4.8 µM. GDH-TPI coupled enzyme counterscreen, NADH absorbance. AID 588335. 360,000 compounds, 1.2% hits; in the data active = inhibition above about 30%
Mtb FBA inh: inhibits M. tuberculosis FBA enzyme. P9WQA3. purified M. tuberculosis FBA, fluorescence read-out. inhibition, % at 1 µM. 360,000 compounds, 2.3% hits; in the data active = inhibition above about 27%
Target sequence (P9WQA3 whole entry, looked up): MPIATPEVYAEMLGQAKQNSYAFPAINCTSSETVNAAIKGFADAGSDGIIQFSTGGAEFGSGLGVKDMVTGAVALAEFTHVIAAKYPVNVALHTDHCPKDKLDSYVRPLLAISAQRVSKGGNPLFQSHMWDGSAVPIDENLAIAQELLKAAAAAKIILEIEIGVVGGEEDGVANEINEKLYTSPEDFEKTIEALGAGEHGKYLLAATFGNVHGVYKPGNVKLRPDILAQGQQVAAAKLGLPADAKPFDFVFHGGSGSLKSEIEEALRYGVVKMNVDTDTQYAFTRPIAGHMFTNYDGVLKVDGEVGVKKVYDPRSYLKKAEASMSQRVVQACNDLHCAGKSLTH
Mtb hypoxia rep: Mtb hypoxia fluorescent reporter inhibition; M. tuberculosis hypoxia-regulated fluorescent reporter, fluorescence; fluorescence inhibition, % (concentration not given with the values); 300,000 compounds, 0.1% hits; AID 1159583; in the data active = fluorescence inhibition mostly above about 23%, no sharp cut-off; inactive = mostly below about 17%
Hits are given with their value; i = inactive; nt = not tested or not shown; + = active, no number. An excerpt weighted towards active compounds, which were near 3.5% of everything screened.

SMILES | Rv3671c protease | FadD28 FP inh | UGM FP inh | GDH-TPI inh | Mtb FBA inh | Mtb hypoxia rep
CC(=O)c1ccc(-c2ccc(/C=C(/Sc3n[nH]c(C)n3)C(=O)O)o2)cc1 | i | i | i | 39 | i | i
Cc1cc2oc(=O)cc(CN3CCCCC3)c2cc1Cl | nt | i | nt | nt | i | nt
COc1ccc(C=NNC(=O)c2ccco2)cc1OCc1ccccc1 | nt | nt | nt | nt | nt | i
CCOc1ccc(C=NNc2ccc(S(=O)(=O)Nc3ccccc3C(=O)O)cc2[N+](=O)[O-])cc1 | i | i | i | i | i | i
O=C(NCCO)c1ccc2c3n(nc2c1)-c1ccc(Cl)cc1CO3 | i | i | i | i | i | i
COCCN1C=C(C(=O)OC)C(c2cc(Br)c(OC)c(OC)c2)C(C(=O)OC)=C1 | i | i | i | i | + | i
Cc1ccccc1NC(=O)COC(=O)COc1ccc2ccc(=O)oc2c1 | nt | i | nt | i | i | nt
CC(C)(C)c1ccc(OCc2cnc(Cl)s2)cc1 | i | i | i | i | i | 39
CCN(CC)S(=O)(=O)c1ccc(NN=Cc2cccnc2)nc1 | nt | nt | nt | nt | nt | i
COc1ccc(NN=C(C#N)S(=O)(=O)c2nsc(C)c2C#N)cc1 | nt | nt | nt | nt | nt | i
Cc1cc(C(=O)O)ccc1-c1ccc(/C=N/n2cnnc2)o1 | nt | i | i | 50 | i | nt
O=C(CC1CC=CCC(Cc2ccc(F)cc2)C(=O)OC(c2ccccc2)CNC1=O)NCCO (stereo not given) | nt | nt | nt | nt | nt | i
CC[C@@]12C(=O)N(c3cccc(F)c3)C(=O)N1C(c1ccc(Cl)cc1)C1C(=O)N(C3CCCCC3)C(=O)C12 (stereo not given in full) | nt | nt | nt | nt | nt | i
COc1ccc(CCn2c(N)c(C(=O)NCc3ccco3)c3nc4ccccc4nc32)cc1OC | i | i | i | i | i | i
CC1(C)SC(=S)N(c2ccccc2)C1/[N+]([O-])=C/c1cccc([N+](=O)[O-])c1 (stereo not given) | i | i | i | i | i | i
COCCN=C1NC(c2ccc(Br)cc2)C(C(=O)OC)=C(C)N1Cc1ccccc1 (stereo not given) | nt | nt | nt | nt | nt | i
Cc1ccc(Cl)c2c(N=Nc3ccccc3)c(O)[nH]c12 | nt | i | 11.2 | i | i | i
CCN(CC)CCN(C(=O)c1cc2c(ccc3ccccc32)oc1=O)c1nc2cc3c(cc2s1)OCCO3 | i | i | i | i | + | i
CN1CCN(Cc2c(O)ccc3cc(-c4ccccn4)c(=O)oc23)CC1 | i | i | i | i | + | i
Cc1cc(C=NO)c(C)n1-c1ccncc1 | nt | nt | nt | nt | nt | i
Cc1cc(C(=O)NCCN2CCOCC2)c2ccccc2n1 | i | i | i | i | i | nt
Cc1cc(C)nc(N/N=C/C=C/c2ccccc2)n1 | i | i | i | 34 | i | nt
COCCNC(=O)Cn1cc(/C=C2\C(=O)NC(=O)N(c3ccccc3F)C2=O)c2ccccc21 | i | i | 15 | i | i | i
O=C(CN1C(=O)S/C(=C\c2ccccc2)C1=O)Nc1cc([N+](=O)[O-])ccc1O | i | 18 | i | i | i | i
CCC1(CC)Nc2ccccc2C(=O)N1c1ccc(NC(C)=O)cc1 | i | i | i | i | i | i
SMILES | Rv3671c protease | FadD28 FP inh | UGM FP inh | GDH-TPI inh | Mtb FBA inh | Mtb hypoxia rep
O=C(NN=Cc1cccnc1)c1ccc(Cl)cc1Cl | nt | nt | nt | nt | nt | i
COCCOC(=O)/C(=C/c1ccc(OC(=O)c2ccccc2)cc1)C(C)=O | i | i | i | i | 30.8 | i
Oc1[nH]c2ccccc2c1C=NCC1CCCO1 (stereo not given) | i | i | i | 35.1 | i | i
CCOC(=O)c1cc(-c2ccccc2)nc2nc(N3CCCCC3)sc12 | i | i | i | i | i | nt
Cc1cc(=O)[nH]c(N/N=C/C=C/c2ccccc2)n1 | i | i | i | 38 | i | nt
Cc1cccc(NC(=S)NN=C2CCCCc3ccccc32)c1 | nt | nt | nt | nt | nt | i
CC(O)C(C(=O)N1CCNCC1)n1cc(CCCCN)nn1 (stereo not given) | nt | nt | nt | nt | nt | i
N=c1n(CCN2CCCC2)c2ccccc2n1CC(O)c1ccco1 (stereo not given) | i | i | 41 | i | i | i
O=C(c1ccc2[nH]c3c(c2c1)CCCC3)N1CCN(c2ccc(F)cc2)CC1 | i | i | i | i | i | nt
Oc1ccc(C[C@H]2CNC(=S)N2CC2CCCN2C[C@H](Cc2ccccc2)N2C[C@H](Cc3ccc(O)cc3)N(CCc3ccccc3)C2=S)cc1 (stereo not given in full) | nt | i | nt | 34 | i | nt
COc1ccc(NC(=O)C#Cc2ccccc2)cc1OC | i | i | i | 34 | i | i
COCCOC(=O)c1c(N)n(Cc2ccccc2)c2nc3ccccc3nc12 | i | i | i | i | + | nt
CCOC(=O)COc1ccccc1/C=N\NC(=O)c1cc2c(ccc3ccccc32)o1 | nt | i | i | 31 | i | nt
O=C(Nc1ccc([N+](=O)[O-])cc1)C1C(c2ccccc2)=C1c1ccccc1 | i | i | i | 33.3 | i | i
CC(=NNC(=O)c1ccco1)c1cccc(NC(=O)c2ccc(C)s2)c1 | nt | nt | nt | nt | nt | i
Cn1c2ccccc2c2cc(/C=N/NC(=O)c3ccc(N)cc3)ccc21 | i | i | i | 36 | i | nt
COc1cc(C=NN2CCN(c3ccccc3)CC2)cc(OC)c1OC(C)=O | nt | nt | nt | nt | nt | i
COCCn1c(N)c(C(=O)OCc2ccccc2)c2nc3ccccc3nc21 | i | i | i | i | + | i
CC(NC(=O)/C(C#N)=C/c1ccc([N+](=O)[O-])o1)c1ccccc1 (stereo not given) | i | i | i | i | i | nt
CC(=O)/C(=N/Nc1ccccc1)Sc1nnc(CCc2ccccc2)n1-c1ccccc1 | i | i | i | 32 | i | nt
CC(C)CCNC(=O)c1cn(CC(C)C)c(=O)c2c1c1ccccc1n2C | i | i | i | i | i | i
C(=NNc1nc(-c2ccccc2)cc(-c2ccccc2)n1)c1cccnc1 | nt | nt | nt | nt | nt | i
Cc1ccc(C(=O)N/C(=C\c2ccco2)C(=O)NCCCN2CCOCC2)cc1C | i | i | i | i | i | i
COc1cc2c3nnc(-c4ccccc4)c-3cn(Cc3ccccc3F)c2cc1OC | i | nt | 10.9 | nt | nt | i
Cc1cccc(/C=N/n2c(C3CCCCC3)n[nH]c2=S)c1 | i | 11 | i | i | i | nt
COc1ccc(OC)c(/C=N/NC(=O)c2ccc(=O)[nH]n2)c1 | i | i | i | i | i | nt
CC1(C)SC(=S)N(/N=C/c2ccccc2)C1N(O)C(=O)Nc1ccc([N+](=O)[O-])cc1 (stereo not given) | i | i | i | 42 | i | nt
O=C(NCC1CCCO1)C(=O)NN=Cc1ccccc1C(=O)O (stereo not given) | nt | nt | nt | nt | nt | i
